# Measurements: PubChem BioAssay (NCI)
# About 83,000 compounds went through this panel and 20% of them were active in at least one assay; those are over-represented in the sample as a whole.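 Treatment: one concentration, 48 hours, 96-well format. Scoring: percent growth, with anything below 10 considered active.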 Calls of active or inactive are those of the source.
# Tested on: MDA-MB-468 breast
# Assay: NCI-60 one-dose screen, 48 h (100 = growth as untreated, 0 = no growth, -100 = all killed)
# Conditions: 10 µM unless noted
row,SMILES,growth
1,Brc1ccc2c(c1)-c1ccccc1C1=NCCN12,-45% (active)
2,O=C(Nc1ccc(F)cc1)c1c(NC(=O)C(F)(F)F)sc2c1CCCCC2,-17% (active)
3,O=C(Nc1ccc(Cl)cc1)c1cc2cc(F)ccc2cc1O,-1.3% (active)
4,OCC1OC(n2cnc3c(N/N=C\c4ccccn4)ncnc32)C(O)C1O (stereo unspecified),-24% (active)
5,COc1ccc(-c2c(-c3cc(OC)c4c(c3)OCO4)noc2N)cc1,-2.08% (active)
6,COc1cc2nc(-c3ccc(C)cc3)cc(OCCCNCC3CCCO3)c2cc1OC (stereo unspecified),68.8% (inactive)
